Measurements as given in PubChem BioAssay (NCI).
About 83,000 compounds went through this panel and 20% of them were active in at least one assay; those are over-represented in the sample as a whole.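 Method: cells in 96-well plates; compound added at one concentration; 48 h incubation; percent growth measured; values under 10 scored active.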 A number with no mark means an inactive call. Active and inactive are the calls of the source.

Tested on: OVCAR-3 ovarian
Assay: NCI-60 one-dose screen, 48 h (100 = growth as untreated, 0 = no growth, -100 = all killed)
Conditions: 10 µM unless noted

Question: With `COc1ccc(Cn2cc3c(c2-c2cc(OC)c(OC)c(OC)c2)CCCc2cnoc2-3)cc1` as the molecule, how does the growth read?
Answer: 4.45% (active)

Question: `CN(c1ccc(F)cc1)S(=O)(=O)c1ccc(-c2cnc(C3CC3)o2)cc1` was tested. Which growth did it give?
Answer: 6.57% (active)

Question: How did the growth turn out when `COC[C@]12CC[C@@H](C)[C@H](C)[C@H]1C1=CC[C@@H]3[C@@]4(C)CCCNC(C)(C)[C@@H]4CC[C@@]3(C)[C@]1(C)CC2` was run?
Answer: 41.4%

Question: `C=C(C)[C@@H]1CC[C@]2(C(=O)ON)CC[C@]3(C)[C@H](CC[C@@H]4[C@@]5(C)C/C(=C/c6ccc(Br)cc6)C(=O)C(C)(C)[C@@H]5CC[C@]43C)[C@@H]12` was tested. Which growth did it give?
Answer: 78%

Question: With `CN(c1ccc(Br)cc1)S(=O)(=O)c1ccc(-c2cnc(C3CC3)o2)cc1` as the molecule, how does the growth read?
Answer: 23.7%

Question: `CCCCCCNC(=O)Oc1ccc(/C(=C(\C)c2ccc(Cl)cc2)c2ccc(OCCN(C)C)cc2)cc1` was tested. Which growth did it give?
Answer: 66.4%

Question: For `O=C(NNc1nc2cc(F)ccc2n2cncc12)c1cnccn1`, which growth is on record?
Answer: 28.2%

Question: How did the growth turn out when `CN1CCN(c2ccc3c(C(N)=O)c(NC(=O)c4ccc(C(C)(C)C)cc4)sc3c2)CC1` was run?
Answer: 79.3%

Question: `NC(=O)C(=Cc1ccc(Cl)cc1)C(N)=O` was tested. Which growth did it give?
Answer: 52%

Question: For `CCN1C(=O)N(CC)C2SC(N/N=C/C=C/c3ccccc3OC)=NC21` (stereo unspecified), which growth is on record?
Answer: -39.6% (active)

Question: With `CC(=O)C1=NN(c2ccc(Cl)cc2)C(=O)CN1C` as the molecule, how does the growth read?
Answer: 123%

Question: `CCOC(=O)c1c(NCC(=O)Nc2ccc(Br)cc2)sc2c1CCCC2` was tested. Which growth did it give?
Answer: 10.3%

Question: For `CN1CCN(c2ccc3c(c2)nc(NNC(=O)c2ccncn2)c2cccn23)CC1`, which growth is on record?
Answer: 38%

Question: How did the growth turn out when `CCOc1c(C#N)c(Nc2ccc(S(N)(=O)=O)cc2)c(C#N)c2nnc(C)n12` was run?
Answer: 114%

Question: For `C#CCOc1ccc(C(Nc2ccc(Cl)cc2)c2nnnn2C2CCCCC2)cc1` (stereo unspecified), which growth is on record?
Answer: 101%

Question: With `COc1cc(C(=O)C[n+]2ccc3ccccc3c2)cc(OC)c1OC` as the molecule, how does the growth read?
Answer: 105%

Question: How did the growth turn out when `COc1ccc(Cn2cc3c(c2-c2ccccc2)CCCc2cnoc2-3)cc1` was run?
Answer: 22%

Question: `c1ccc(-c2c(-c3ccccc3)[n+](Cc3ccc4ccccc4c3)c(-c3ccccc3)n2Cc2ccc3ccccc3c2)cc1` was tested. Which growth did it give?
Answer: -87.8% (active)

Question: How did the growth turn out when `CCOC(=O)C1=C(C)N=C2Sc3ccccc3N2C1c1ccccc1` (stereo unspecified) was run?
Answer: 98.4%

Question: How did the growth turn out when `CCOC(=O)c1c(NC(=O)c2ccc(C(C)(C)C)cc2)sc2cc(OCCN3CCCCC3)ccc12` was run?
Answer: 74.8%

Question: How did the growth turn out when `COc1ccccc1/C=C/C=N/NC1=NC2C(S1)N(C)C(=O)N2c1ccccc1` (stereo unspecified) was run?
Answer: -27.2% (active)

Question: For `CC1(C)CC[C@]2(C(=O)O)CC[C@]3(C)C(=CCC4[C@@]5(C)C[C@@H](O)[C@@H]6OC(c7cccc([N+](=O)[O-])c7)OC[C@@]6(C)C5CC[C@]43C)C2C1` (stereo partly specified), which growth is on record?
Answer: 81.9%

Question: Which growth does the source give for `Oc1ccccc1/C=N/Nc1nc(N/N=C/c2ccccc2O)nc(N2CCOCC2)n1` here?
Answer: 33.6%

Question: Which growth does the source give for `IP(CCCSc1n(Cc2ccc3ccccc3c2)c(-c2ccccc2)c(-c2ccccc2)[n+]1Cc1ccc2ccccc2c1)(c1ccccc1)(c1ccccc1)c1ccccc1` here?
Answer: 8.3% (active)

Question: How did the growth turn out when `Cn1cc(-c2nnc(N)nc2-c2cn(C)c3ccc(F)cc23)c2cc(F)ccc21` was run?
Answer: 103%

Question: Which growth does the source give for `N/C(=N\OC(=O)CSc1nc2ccccc2s1)c1ccc(Cl)cc1` here?
Answer: 111%
